Results from ChEMBL document CHEMBL1961873, “Compounds: GSK PKIS; Assays: Nanosyn kinase panel” (2012).

Experiments:
[1] = molecular target: Serine/threonine-protein kinase MARK2 (Homo sapiens) (UniProt Q7KZI7); settings: at 1 µM
[2] = molecular target: PAS domain-containing serine/threonine-protein kinase (Homo sapiens) (UniProt Q96RG2); settings: at 0.1 µM
[3] = molecular target: PAS domain-containing serine/threonine-protein kinase (Homo sapiens) (UniProt Q96RG2); settings: at 1 µM
[4] = molecular target: Phosphorylase b kinase gamma catalytic chain, skeletal muscle/heart isoform (Homo sapiens) (UniProt Q16816); settings: at 0.1 µM
[5] = molecular target: Phosphorylase b kinase gamma catalytic chain, skeletal muscle/heart isoform (Homo sapiens) (UniProt Q16816); settings: at 1 µM
[6] = molecular target: T1, Phosphorylase b kinase gamma catalytic chain, liver/testis isoform (Homo sapiens) (UniProt P15735); settings: at 0.1 µM
T1 sequence (whole entry): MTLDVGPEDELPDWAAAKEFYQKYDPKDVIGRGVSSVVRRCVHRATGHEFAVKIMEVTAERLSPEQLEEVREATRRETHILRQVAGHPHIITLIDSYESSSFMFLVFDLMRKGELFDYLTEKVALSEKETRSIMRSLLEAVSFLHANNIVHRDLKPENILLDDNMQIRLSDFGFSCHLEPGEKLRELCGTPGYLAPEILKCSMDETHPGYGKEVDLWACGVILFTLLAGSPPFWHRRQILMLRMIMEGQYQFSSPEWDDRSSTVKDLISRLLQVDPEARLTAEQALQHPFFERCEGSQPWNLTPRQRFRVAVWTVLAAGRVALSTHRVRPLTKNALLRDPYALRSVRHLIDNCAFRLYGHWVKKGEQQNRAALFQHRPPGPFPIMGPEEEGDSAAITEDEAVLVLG

[7] = molecular target: T1, Phosphorylase b kinase gamma catalytic chain, liver/testis isoform (Homo sapiens); settings: at 1 µM
[8] = molecular target: Serine/threonine-protein kinase pim-1 (Homo sapiens) (UniProt P11309); settings: at 0.1 µM
Serine/threonine-protein kinase pim-1 (Homo sapiens), sequence (P11309 whole entry, looked up): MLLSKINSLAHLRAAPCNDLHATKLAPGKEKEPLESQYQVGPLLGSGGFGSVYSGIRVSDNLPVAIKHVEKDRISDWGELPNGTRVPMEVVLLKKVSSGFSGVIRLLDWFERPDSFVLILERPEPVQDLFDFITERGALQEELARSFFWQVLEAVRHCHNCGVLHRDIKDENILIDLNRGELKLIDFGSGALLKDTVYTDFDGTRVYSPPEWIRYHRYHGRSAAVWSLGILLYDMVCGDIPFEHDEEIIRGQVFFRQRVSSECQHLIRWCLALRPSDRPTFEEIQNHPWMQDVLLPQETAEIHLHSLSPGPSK

[9] = molecular target: Serine/threonine-protein kinase pim-1 (Homo sapiens) (UniProt P11309); settings: at 1 µM
[10] = molecular target: Serine/threonine-protein kinase pim-2 (Homo sapiens) (UniProt Q9P1W9); settings: at 0.1 µM
Serine/threonine-protein kinase pim-2 (Homo sapiens), sequence (Q9P1W9 whole entry, looked up): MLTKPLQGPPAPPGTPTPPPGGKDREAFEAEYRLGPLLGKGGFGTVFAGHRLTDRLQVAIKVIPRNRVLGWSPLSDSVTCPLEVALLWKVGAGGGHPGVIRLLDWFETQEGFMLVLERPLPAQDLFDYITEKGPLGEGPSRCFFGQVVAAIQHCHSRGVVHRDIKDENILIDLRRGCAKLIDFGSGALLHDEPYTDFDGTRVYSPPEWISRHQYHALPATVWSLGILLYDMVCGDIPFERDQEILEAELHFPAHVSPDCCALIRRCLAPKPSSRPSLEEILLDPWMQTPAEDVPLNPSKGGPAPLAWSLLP

[11] = molecular target: Serine/threonine-protein kinase pim-2 (Homo sapiens) (UniProt Q9P1W9); settings: at 1 µM
[12] = molecular target: Serine/threonine-protein kinase pim-3 (Homo sapiens) (UniProt Q86V86); settings: at 0.1 µM
[13] = molecular target: Serine/threonine-protein kinase pim-3 (Homo sapiens) (UniProt Q86V86); settings: at 1 µM
[14] = molecular target: T2, MAP kinase-activated protein kinase 5 (Homo sapiens) (UniProt Q8IW41); settings: at 0.1 µM
T2 sequence (whole entry): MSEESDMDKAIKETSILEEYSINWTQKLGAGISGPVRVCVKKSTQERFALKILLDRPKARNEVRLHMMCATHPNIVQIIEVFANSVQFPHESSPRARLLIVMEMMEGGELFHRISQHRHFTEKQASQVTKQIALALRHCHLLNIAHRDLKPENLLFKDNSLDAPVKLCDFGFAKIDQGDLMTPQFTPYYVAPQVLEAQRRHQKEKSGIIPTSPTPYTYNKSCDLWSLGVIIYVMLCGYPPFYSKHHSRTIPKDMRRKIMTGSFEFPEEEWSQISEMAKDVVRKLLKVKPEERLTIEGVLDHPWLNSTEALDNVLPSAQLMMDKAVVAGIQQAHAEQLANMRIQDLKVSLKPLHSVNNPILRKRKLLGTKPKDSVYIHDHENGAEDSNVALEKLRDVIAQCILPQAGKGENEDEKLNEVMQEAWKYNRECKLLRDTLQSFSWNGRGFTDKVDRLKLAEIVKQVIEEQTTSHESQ

[15] = molecular target: T2, MAP kinase-activated protein kinase 5 (Homo sapiens); settings: at 1 µM
[16] = molecular target: Serine/threonine-protein kinase SIK1 (Homo sapiens) (UniProt P57059); settings: at 0.1 µM
Serine/threonine-protein kinase SIK1 (Homo sapiens), sequence (P57059 whole entry): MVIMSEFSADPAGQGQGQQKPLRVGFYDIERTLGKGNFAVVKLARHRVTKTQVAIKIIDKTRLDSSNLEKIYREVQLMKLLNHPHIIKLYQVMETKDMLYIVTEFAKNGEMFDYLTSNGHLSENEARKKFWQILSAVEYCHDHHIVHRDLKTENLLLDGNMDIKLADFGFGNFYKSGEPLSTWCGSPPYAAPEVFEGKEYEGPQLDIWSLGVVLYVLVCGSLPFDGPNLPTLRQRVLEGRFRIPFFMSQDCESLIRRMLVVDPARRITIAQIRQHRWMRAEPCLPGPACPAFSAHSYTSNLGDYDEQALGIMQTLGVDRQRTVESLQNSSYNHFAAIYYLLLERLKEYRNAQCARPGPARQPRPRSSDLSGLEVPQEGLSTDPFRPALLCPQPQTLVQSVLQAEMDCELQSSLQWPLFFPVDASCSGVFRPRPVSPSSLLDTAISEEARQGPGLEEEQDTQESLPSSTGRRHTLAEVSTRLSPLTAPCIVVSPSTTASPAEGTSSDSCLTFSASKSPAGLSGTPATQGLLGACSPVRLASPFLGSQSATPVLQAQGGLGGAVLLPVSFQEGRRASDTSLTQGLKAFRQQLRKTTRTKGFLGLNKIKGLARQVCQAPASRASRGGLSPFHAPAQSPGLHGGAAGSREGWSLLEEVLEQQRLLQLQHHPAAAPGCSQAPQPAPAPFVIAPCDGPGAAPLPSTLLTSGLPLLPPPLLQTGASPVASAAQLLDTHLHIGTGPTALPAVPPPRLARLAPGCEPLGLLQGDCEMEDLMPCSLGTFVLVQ

[17] = molecular target: Serine/threonine-protein kinase SIK1 (Homo sapiens) (UniProt P57059); settings: at 1 µM
[18] = molecular target: Serine/threonine-protein kinase SIK2 (Homo sapiens) (UniProt Q9H0K1); settings: at 0.1 µM
Serine/threonine-protein kinase SIK2 (Homo sapiens), sequence (Q9H0K1 whole entry, looked up): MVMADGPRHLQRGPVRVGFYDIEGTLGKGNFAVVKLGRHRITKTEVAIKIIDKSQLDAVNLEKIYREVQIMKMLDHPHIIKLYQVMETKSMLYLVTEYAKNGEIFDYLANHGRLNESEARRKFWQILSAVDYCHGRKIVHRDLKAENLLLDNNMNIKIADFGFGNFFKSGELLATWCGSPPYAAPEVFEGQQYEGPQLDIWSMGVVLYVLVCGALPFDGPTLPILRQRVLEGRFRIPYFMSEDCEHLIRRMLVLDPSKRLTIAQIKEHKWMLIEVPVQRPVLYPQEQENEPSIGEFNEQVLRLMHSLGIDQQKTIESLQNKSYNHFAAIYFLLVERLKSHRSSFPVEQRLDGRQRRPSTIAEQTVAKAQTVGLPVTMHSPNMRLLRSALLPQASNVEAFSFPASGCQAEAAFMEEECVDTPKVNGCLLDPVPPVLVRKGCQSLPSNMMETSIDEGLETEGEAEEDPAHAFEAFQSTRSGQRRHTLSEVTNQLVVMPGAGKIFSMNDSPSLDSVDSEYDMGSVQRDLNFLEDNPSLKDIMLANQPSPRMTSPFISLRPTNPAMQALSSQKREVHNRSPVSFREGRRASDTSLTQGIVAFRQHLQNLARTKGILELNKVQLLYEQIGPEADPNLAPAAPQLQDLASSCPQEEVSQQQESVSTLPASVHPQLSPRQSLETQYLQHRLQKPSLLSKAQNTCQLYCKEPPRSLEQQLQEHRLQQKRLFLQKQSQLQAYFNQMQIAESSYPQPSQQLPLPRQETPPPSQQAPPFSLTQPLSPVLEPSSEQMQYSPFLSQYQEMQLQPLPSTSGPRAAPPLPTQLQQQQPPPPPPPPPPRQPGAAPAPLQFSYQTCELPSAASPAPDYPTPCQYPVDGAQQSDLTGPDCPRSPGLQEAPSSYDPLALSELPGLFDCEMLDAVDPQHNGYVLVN

[19] = molecular target: Serine/threonine-protein kinase SIK2 (Homo sapiens) (UniProt Q9H0K1); settings: at 1 µM
[20] = molecular target: T3, Serine/threonine-protein kinase TBK1 (Homo sapiens) (UniProt Q9UHD2); settings: at 0.1 µM;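 also: values are the mean TBK1 inhibition, taken from the GSK PKIS screening data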
T3 sequence (whole entry): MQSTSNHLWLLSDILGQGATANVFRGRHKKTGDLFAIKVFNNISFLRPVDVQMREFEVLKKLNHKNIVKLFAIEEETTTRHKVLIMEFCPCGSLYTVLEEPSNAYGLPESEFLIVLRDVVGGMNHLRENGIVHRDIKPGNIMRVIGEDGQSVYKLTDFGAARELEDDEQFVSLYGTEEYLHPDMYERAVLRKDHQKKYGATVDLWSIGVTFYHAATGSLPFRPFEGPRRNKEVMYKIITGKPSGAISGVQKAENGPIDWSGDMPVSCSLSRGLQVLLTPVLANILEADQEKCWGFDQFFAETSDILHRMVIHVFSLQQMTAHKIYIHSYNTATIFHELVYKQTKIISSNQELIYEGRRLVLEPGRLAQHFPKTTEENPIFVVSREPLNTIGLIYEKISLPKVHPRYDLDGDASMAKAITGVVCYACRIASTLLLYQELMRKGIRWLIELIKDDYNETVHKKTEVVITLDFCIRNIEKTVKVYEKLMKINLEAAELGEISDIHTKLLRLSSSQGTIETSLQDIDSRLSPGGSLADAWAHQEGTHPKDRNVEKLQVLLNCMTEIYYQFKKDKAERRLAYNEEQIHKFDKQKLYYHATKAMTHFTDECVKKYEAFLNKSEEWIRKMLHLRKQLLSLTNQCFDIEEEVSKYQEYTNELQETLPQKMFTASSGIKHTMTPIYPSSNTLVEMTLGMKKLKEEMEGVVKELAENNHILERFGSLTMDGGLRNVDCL

Serine/threonine-protein kinase MARK2 (Homo sapiens), sequence (Q7KZI7 whole entry, the tested form may be a part): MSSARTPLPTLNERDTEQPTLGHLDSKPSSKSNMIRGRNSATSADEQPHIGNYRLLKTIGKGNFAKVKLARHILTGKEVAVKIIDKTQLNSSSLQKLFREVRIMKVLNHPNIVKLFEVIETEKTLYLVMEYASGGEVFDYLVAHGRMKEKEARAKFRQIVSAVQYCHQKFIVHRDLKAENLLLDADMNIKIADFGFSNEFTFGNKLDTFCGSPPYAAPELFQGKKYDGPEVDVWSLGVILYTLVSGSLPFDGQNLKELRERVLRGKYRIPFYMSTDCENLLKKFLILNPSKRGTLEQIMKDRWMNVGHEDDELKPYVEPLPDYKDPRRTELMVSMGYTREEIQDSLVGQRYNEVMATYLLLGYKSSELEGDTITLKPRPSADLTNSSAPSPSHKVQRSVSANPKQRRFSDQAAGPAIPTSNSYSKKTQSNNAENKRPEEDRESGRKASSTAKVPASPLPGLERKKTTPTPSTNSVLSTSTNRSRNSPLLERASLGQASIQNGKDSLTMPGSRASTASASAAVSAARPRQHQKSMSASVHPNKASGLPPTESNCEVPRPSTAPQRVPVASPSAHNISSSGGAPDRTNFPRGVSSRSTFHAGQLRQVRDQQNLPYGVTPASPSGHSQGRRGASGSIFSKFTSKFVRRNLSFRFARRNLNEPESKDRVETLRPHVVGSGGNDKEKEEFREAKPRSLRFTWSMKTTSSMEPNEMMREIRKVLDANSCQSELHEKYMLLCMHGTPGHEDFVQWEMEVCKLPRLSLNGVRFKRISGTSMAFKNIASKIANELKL
PAS domain-containing serine/threonine-protein kinase (Homo sapiens), sequence (Q96RG2 whole entry, the tested form may be a part, canonical isoform): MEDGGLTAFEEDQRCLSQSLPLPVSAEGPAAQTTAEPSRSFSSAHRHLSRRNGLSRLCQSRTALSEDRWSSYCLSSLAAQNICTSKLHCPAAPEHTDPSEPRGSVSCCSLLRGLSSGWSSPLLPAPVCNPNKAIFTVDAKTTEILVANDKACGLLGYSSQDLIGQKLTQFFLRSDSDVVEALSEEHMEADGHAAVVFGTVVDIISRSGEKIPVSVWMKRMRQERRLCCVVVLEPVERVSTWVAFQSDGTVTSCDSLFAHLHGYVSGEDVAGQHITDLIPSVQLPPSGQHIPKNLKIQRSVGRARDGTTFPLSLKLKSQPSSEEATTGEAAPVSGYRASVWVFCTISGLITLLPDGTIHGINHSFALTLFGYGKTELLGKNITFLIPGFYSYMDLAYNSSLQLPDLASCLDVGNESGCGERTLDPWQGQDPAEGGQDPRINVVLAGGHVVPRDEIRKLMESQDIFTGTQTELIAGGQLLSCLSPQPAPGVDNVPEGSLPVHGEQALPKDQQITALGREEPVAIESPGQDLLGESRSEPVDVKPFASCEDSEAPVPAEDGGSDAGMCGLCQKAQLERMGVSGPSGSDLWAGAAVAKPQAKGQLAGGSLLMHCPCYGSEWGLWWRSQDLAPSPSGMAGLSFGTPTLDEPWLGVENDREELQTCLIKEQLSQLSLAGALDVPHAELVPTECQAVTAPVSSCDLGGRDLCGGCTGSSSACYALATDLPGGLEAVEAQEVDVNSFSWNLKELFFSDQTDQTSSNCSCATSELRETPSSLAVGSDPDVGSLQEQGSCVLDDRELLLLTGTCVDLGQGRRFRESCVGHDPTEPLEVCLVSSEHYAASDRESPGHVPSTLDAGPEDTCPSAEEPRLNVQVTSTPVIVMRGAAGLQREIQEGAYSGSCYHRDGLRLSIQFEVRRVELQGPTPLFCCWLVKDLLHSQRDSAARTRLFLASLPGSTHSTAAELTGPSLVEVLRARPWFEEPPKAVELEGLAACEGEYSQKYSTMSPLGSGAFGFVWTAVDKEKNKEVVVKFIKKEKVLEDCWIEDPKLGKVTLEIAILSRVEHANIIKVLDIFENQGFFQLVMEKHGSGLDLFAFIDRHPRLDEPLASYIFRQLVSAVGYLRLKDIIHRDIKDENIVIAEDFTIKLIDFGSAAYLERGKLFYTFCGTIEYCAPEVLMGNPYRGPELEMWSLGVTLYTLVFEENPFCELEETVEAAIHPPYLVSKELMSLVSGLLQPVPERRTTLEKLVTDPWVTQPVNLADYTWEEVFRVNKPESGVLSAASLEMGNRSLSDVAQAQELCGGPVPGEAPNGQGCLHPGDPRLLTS

Row | Compound | inhibition [1] [%] | inhibition [2] [%] | inhibition [3] [%] | inhibition [4] [%] | inhibition [5] [%] | inhibition [6] [%] | inhibition [7] [%] | inhibition [8] [%] | inhibition [9] [%] | inhibition [10] [%] | inhibition [11] [%] | inhibition [12] [%] | inhibition [13] [%] | inhibition [14] [%] | inhibition [15] [%] | inhibition [16] [%] | inhibition [17] [%] | inhibition [18] [%] | inhibition [19] [%] | inhibition [20] [%]
1 | Clc1ccc(-c2nn3ncccc3c2-c2ccnc(Nc3ccccc3)n2)cc1 | 0.63 | -0.14 | 0.05 | 1.22 | 3.66 | 0.85 | 0.51 | 0.13 | 0.33 | 0.34 | 0.51 | 3.12 | 0.33 | 0.57 | -0.73 | 3.67 | 13.6 | -1.6 | 13.9 | 1.29
2 | CNC(=O)c1cccc(C#Cc2cncnc2Nc2ccc(OCc3cccc(F)c3)c(Cl)c2)c1 | -2.06 | 0.44 | 0.79 | -2.47 | 2.19 | 2.39 | 3.44 | 0.55 | 0.54 | 0.37 | -1.75 | 0.69 | 2.29 | 0.27 | 1.49 | 2.11 | 3.26 | -1.57 | -1.75 | -0.71
3 | COc1ccc(-c2cc(-c3c[nH]nc3-c3ccccn3)ccn2)cc1 | 1.63 | 1.23 | 0.75 | 2.63 | 6.04 | 6.55 | 8.39 | -0.05 | 0.03 | 0.36 | 1.29 | 0.79 | 1.9 | 2.14 | 4.32 | 11.2 | 7.23 | 3.82 | 11.3 | 4.48
4 | CC(=O)NCc1cccc(C#Cc2cncnc2Nc2ccc(OCc3cccc(F)c3)c(Cl)c2)c1 | 1.33 | -0.91 | -1.6 | 3.33 | 5.96 | -0.18 | -1.04 | 1.13 | 0.22 | 0.41 | 0.6 | -0.57 | -1.13 | 0 | 0.14 | 1.32 | 2.96 | -1.4 | 5.8 | -0.27
5 | COc1ccc2[nH]c3c4[nH]c5ccc(OC)cc5c4c4c(c3c2c1)C(=O)NC4=O | 11.8 | -0.49 | -1.47 | 48.4 | 73.3 | 9.06 | 39.8 | 28.7 | 74.2 | 21.4 | 68.3 | 66.7 | 82.7 | 2.48 | 8.8 | 26.9 | 77.2 | 56.4 | 78.2 | 10.9
6 | Fc1ccc(-c2nn3ncccc3c2-c2ccnc(Nc3ccc4c(c3)OCCO4)n2)cc1 | -1.26 | -0.29 | -3.15 | 4.49 | 6.66 | 4.66 | 0.54 | 0.37 | 1.21 | 0.26 | -0.97 | -2.21 | -3.73 | 0.63 | 0.49 | 10.5 | 38.4 | 18.8 | 44.6 | 5.89
7 | CCn1c(-c2nonc2N)nc2ccccc21 | 2.79 | 1.01 | 0.51 | 2.03 | 2.71 | 3.71 | 0.96 | 0.21 | 4.54 | -0.12 | 1.82 | -0.8 | 10.7 | 0.58 | -0.74 | 7.25 | 7.65 | 9.3 | 1.28 | 3.25
8 | COc1cc(Nc2nccc(Nc3ccc4c(C)n[nH]c4c3)n2)cc(OC)c1OC | 8.17 | 1.32 | 0.33 | -0.65 | 5.26 | 2.27 | 0.52 | 1.13 | 1.26 | 1.46 | 1.57 | 2.01 | -0.7 | -0.04 | -1.77 | 8.95 | 51.2 | 4.45 | 28 | 4.57
9 | COc1ccc(-c2cc3c(N)ncnc3o2)cc1 | 3.33 | 1.26 | 0.48 | 0.47 | 2.53 | -1.54 | -2.23 | -1.06 | 2.3 | 0.27 | 2.23 | 1.44 | 6.86 | -0.43 | -0.51 | -3.64 | 12 | 5.43 | 7.33 | 0.41
10 | COc1ccc(-c2oc3ncnc(N)c3c2-c2ccc(NC(=O)Nc3cc(C(F)(F)F)ccc3F)cc2)cc1 | 0.81 | 1.45 | 4.43 | 4.93 | 16.9 | 6.42 | 9.75 | -0.3 | 0.75 | 0.28 | 1.06 | 0.37 | 5 | 2.58 | 4.28 | 6.56 | 14.4 | 11.9 | 10.7 | 1.47
11 | COC(=O)Nc1nc2ccc(S(=O)(=O)c3ccc(NC(=O)Nc4cc(C(F)(F)F)ccc4F)cc3)cc2[nH]1 | 1.75 | 0.31 | -0.77 | 1.75 | 1.03 | 2.73 | 0.31 | 0.78 | 1.71 | -0.06 | 0.73 | -0.65 | -1.2 | 0.38 | -0.4 | 2.55 | 3.12 | 0.97 | 0.1 | 2.66
12 | CCn1c(-c2nonc2N)nc2c(C#CC(C)(C)O)ncc(OC3CCNCC3)c21 | 62.2 | -0.02 | 13.1 | 1.52 | 3.09 | 4.06 | 3.58 | 2.62 | 24.1 | 1.16 | 11.7 | 2.64 | 23.8 | 0.79 | 1.22 | 3.53 | 10.6 | 3.69 | 14.8 | 12.2
13 | O=C(O[C@H]1CN[C@H](C#Cc2cc3ncnc(Nc4ccc(Cc5ccccc5)cc4)c3s2)C1)N1CCOCC1 | 0.4 | 0.94 | 0.47 | 3.11 | 3.13 | 3.27 | 2.45 | 1.81 | 0.55 | 0.21 | 1.06 | 1.54 | 3.8 | 0.58 | -0.05 | 0.92 | -0.23 | -0.21 | -0.83 | -0.27
